# Bioassay records as filed in PubChem BioAssay.
# Pol kappa inh – DNA polymerase kappa (human) inhibition | AID 588579 | Potency, µM (highest dose often 107 µM), for the others: at the highest dose activity, negative = inhibition, hits mostly inhibitors | actives 0.53% (n = 400,000) | Q9UBT6 | purified Pol kappa, fluorescent DNA synthesis assay, 10 min; also: % is scaled to controls: 0 for no effect and ±100 for the full control effect
#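 Fluorescent qHTS in 1536-well format: enzyme (10 nM) and compound sat 15 min at room temperature before 50 nM substrate (final) was added. Signal taken at 0 and 10 min; no-enzyme buffer wells were negative controls.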
# POLI inh – inhibitors of human DNA polymerase iota; Q9UNA4; Pol iota fluorescent replication assay, 10 min; Potency, µM (top dose mostly 115 µM), inactives show at the top dose activity, negative = inhibition, most hits filed as inhibitors; actives 1% (n = 390,000)
#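 Fluorescent replication assay read twice, at 0 min and 10 min after adding 50 nM (final) substrate. Enzyme (10 nM) and compounds were first incubated 15 min at room temperature; enzyme-free buffer wells were negative controls.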
# WRN helicase inh – blocks human WRN helicase. Potency, µM (doses to about 114 µM), without a hit: at the top dose activity change, negative = inhibition, actives largely listed as inhibitors. Q14191. AID 651768. WRN helicase unwinding, fluorescent forked duplex, kinetic. actives 0.46% (n = 360,000); also: % is scaled to controls: 0 for no effect and ±100 for the full control effect; nearly all actives have a fitted effect of over 55% in size
# Target sequence (Q14191 whole entry, looked up): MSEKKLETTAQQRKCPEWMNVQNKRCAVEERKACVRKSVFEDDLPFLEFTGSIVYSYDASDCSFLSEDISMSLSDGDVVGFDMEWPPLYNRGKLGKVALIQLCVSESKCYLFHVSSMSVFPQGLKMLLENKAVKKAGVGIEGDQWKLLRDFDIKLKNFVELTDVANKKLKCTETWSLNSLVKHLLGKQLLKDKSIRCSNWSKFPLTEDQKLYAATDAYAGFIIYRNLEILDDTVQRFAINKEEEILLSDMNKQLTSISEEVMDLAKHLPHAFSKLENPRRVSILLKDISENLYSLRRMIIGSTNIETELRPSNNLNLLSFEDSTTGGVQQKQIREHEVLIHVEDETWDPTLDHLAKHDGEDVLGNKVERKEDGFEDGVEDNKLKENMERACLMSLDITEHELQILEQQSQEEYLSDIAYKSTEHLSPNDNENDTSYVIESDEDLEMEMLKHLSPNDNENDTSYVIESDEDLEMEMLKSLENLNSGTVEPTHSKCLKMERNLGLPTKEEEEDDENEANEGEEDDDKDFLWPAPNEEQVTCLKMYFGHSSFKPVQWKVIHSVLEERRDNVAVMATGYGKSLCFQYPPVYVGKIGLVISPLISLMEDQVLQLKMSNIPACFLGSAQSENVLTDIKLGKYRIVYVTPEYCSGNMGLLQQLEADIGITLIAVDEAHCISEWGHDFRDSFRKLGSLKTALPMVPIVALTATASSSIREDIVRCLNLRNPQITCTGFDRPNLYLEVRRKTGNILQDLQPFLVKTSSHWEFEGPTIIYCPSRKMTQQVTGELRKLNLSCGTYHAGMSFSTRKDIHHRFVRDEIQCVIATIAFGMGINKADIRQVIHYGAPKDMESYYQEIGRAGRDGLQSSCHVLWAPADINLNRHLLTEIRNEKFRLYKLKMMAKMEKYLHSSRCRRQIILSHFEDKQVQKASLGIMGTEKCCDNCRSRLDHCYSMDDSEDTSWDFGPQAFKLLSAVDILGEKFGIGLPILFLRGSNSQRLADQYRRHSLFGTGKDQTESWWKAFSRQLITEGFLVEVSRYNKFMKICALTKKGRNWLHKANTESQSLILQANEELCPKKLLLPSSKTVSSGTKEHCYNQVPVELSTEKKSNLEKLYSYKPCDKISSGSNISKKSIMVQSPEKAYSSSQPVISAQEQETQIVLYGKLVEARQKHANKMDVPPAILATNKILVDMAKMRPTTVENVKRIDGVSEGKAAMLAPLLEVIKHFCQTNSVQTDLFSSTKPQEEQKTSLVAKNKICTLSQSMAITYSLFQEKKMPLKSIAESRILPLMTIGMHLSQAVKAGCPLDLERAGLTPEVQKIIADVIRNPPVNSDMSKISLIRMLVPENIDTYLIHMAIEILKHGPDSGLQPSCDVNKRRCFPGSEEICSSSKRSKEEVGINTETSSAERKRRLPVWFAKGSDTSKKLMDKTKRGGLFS
#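 WRN at 20 nM final preincubated with compound 15 min at room temperature; reaction started with 100 nM fluorophore/quencher forked duplex oligonucleotide and 2 mM ATP final. Unwinding followed kinetically by red fluorescence (ex 525, em 598 nm).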
# Pol beta inh – inhibitors of human DNA polymerase beta; Pol beta primer extension/strand displacement, fluorescence kinetic; Potency, µM (titrated, usually from 114 µM), inactives show at the top dose activity change, negative = inhibition, hits mostly inhibitors; actives 1.3% (n = 340,000); AID 485314; also: % is scaled to controls: 0 for no effect and ±100 for the full control effect
#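 10 nM enzyme + cpd, 15 min RT; start with substrate 50 nM final; read 0 min and after 10 min RT. Corrected, normalized data; 4-parameter Hill curve fit.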
# FEN1 inh – human FEN1 inhibition; P39748; Recombinant FEN1 flap cleavage, fluorescence, 15 min; Potency, µM (top dose mostly 114 µM), inactives show top-dose activity change, negative = inhibition, hits mostly inhibitors; actives 0.35% (n = 390,000); AID 588795; also: % is scaled to controls: 0 for no effect and ±100 for the full control effect; nearly all actives have a fitted effect of over 65% in size
#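 Reaction started by adding substrate (50 nM final) to 10 nM enzyme after 15 min room-temperature compound preincubation. Reads at 0 and 15 min, with data normalized and fitted to a four-parameter Hill equation.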
# POLH inh – inhibitors of human DNA polymerase eta; Q9Y253; recombinant Pol eta, fluorescent DNA replication assay; Potency, µM (highest dose often 114 µM), for the others: at the highest dose activity change, negative = inhibition, most hits filed as inhibitors; actives 1.2% (n = 390,000); AID 588591; also: % is scaled to controls: 0 for no effect and ±100 for the full control effect
#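 Pol eta at 10 nM preincubated with compounds 15 min at room temperature; reaction started with fluorescent substrate (50 nM final) and read kinetically at 0 and 10 min.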
# Starred values were filed as active, the others as inactive; u = inconclusive; x = no result shown; ! = a repeat was not active; [ ] = another dose, or the depositor's remark. In the library only some 2.4% were active in any assay of this set; here they are far more common. Calls follow the shape of the dose curve; as a rule, active = well fitted curve in the direction sought with a large enough effect; inconclusive = small, poorly fitted or top-dose-only effect, or another doubt; inactive = no such curve, though single readings can be large; an effect the other way counts as inactive or inconclusive. Potency is read from the fitted curve at half-maximal effect.
SMILES,Pol kappa inh,POLI inh,WRN helicase inh,Pol beta inh,FEN1 inh,POLH inh
NC(=O)c1ccsc1NC(=O)COC(=O)c1c(F)cccc1Cl,-3%,-17%,3%,x,-17%,-11%
O=C(Cn1ncc(Cl)c(Cl)c1=O)N1CCOCC1,-7%,43%,3%,1%,-2%,-18%
Cc1cc2[nH]c(=O)c(=O)[nH]c2cc1S(=O)(=O)N1CCN(c2cccc(C(F)(F)F)c2)CC1,-24%,u,-10%,u,19%,3%
CCc1ccccc1NC(=O)Cn1nnc(C(=O)NCc2ccccc2Cl)c1N,u,89µM*,x,71µM*,16%,-15%
O=C(Nc1ccccc1)c1cc(-n2cnnc2)ccc1Cl,-3%,10%,4%,2%,-3%,-5%
COc1ccc(CC(=O)NCc2ccc3c(c2)CCN3C(=O)c2ccc(C)cc2)cc1OC,-5%[60.1 µM],4%,x,-1%,-2%,2%
Cc1cccc(-c2nn(-c3ccccc3)cc2CNCCO)c1,-18%,-13%,x,x,-30%,x
CCCCCC(=O)Nc1cccc(C2=NOC3(C2)C[C@H](C(N)=O)N(C(=O)CC#N)C3)c1 (some centres not stated),x,x,x,40µM*,x,x
CC1Cc2ccccc2N1S(=O)(=O)c1cccc(C(=O)N2CC(=O)Nc3ccccc32)c1 (configuration not stated),-14%,11%,-5%,40µM*,-8%,-14%
N#Cc1ccc(S(=O)(=O)N2CCCCC2c2cc(C(=O)NCc3cccnc3)no2)cc1 (configuration not stated),x,x,-3%,x,x,x
Cc1ccc(-c2cc(-c3ccc4c(c3)NC(=O)CO4)nc3c2COc2ccc(C)cc2-3)cc1,-2%,-4%,x,17%,-6%,-13%
Cc1c(-c2nsc(NC(=O)c3cccs3)n2)nnn1-c1ccc(Cl)cc1,-44%,u,x,20µM*,u,u
CCCCOc1ccc(Nc2cc(Cl)ccc2C(=O)O)cn1,-2%,75%,-9%,40µM*,-11%,-13%
N=C1CCC(=N)c2c1c(O)c1ccccc1c2O,22µM*,22µM*,32µM*,40µM*,40µM*,13µM*
CN=c1scc(-c2ccccc2F)n1/N=C/c1ccc(O)c(O)c1O,u,u,56µM*,1.4µM*,u,u
CC[C@H](C)C1NC(=O)[C@H](CC(=O)O)NC(=O)c2cc([N+](=O)[O-])cc(I)c2NCCC(C(N)=O)NC1=O (some centres not stated),79µM*,u,-16%[57.1 µM],1%,-4%,25µM*
Cc1ccc(S(=O)(=O)NCC(=O)N(CC(=O)NCc2ccco2)Cc2ccco2)cc1,u,u,-7%[11.6 µM],1%,-2%,56µM*
COc1cccc(/C=N/Nc2snc(SC)c2C#N)c1O,-17%,u,50µM*,u,-16%,u
Cc1nn2c(=O)cc(COC(=O)c3cccs3)nc2s1,0%,-2%,x,5%,-3%,-17%
O=C1CCCc2oc3ccc(NS(=O)(=O)c4cccc5cccnc45)cc3c21,-16%,u,-7%[11.6 µM],-18%,-7%,89µM*
CCC(=O)OC1=CN(Cc2ccccc2)S(=O)(=O)c2ccccc21,-12%,20%,x,6%,-13%,-10%
N#C/C(=C\c1ccc(O)c(O)c1)C(=O)NCCCc1ccccc1,u,u,u,u,0%,16µM*!
Oc1ccc(NCc2cccc(OCc3ccccc3)c2)cc1,-3%,u,22%,16%,u,-18%
CCOc1ccccc1CNC(=O)CCC(=O)N1CCSc2ccccc21,-30%,21%,x,-2%,10%,-20%
COc1ccc(NC(=O)/C(Cl)=C(/Cl)S(=O)Cc2ccc(Cl)cc2)cn1 (configuration not stated),-6%,u,22µM*,u,-4%,u
CCOC(=O)C1=C(CS(=O)(=O)c2ccc(F)cc2)NC(=O)NC1c1ccc(O)c(O)c1 (configuration not stated),45µM*,25µM*,-5%[11.6 µM],u,3%,u
